# Results as given in ChEMBL document CHEMBL3988442, “University of Dundee, Small-Polar-MMV Screening Library” (2021).
# Results with a measured potency or affinity are listed apart.
# Molecular target: Protein translocase subunit SecA (Escherichia coli (strain K12)) (UniProt P10408)
# Assay: Assay to Identify E. coli SecA ATPase Inhibitors
# Assay type: functional
# Set-up: scale not given: direction of the effect not stated beside the values
# Settings: 30 µM
# Chain of Protein translocase subunit SecA (Escherichia coli (strain K12)) (P10408 whole entry): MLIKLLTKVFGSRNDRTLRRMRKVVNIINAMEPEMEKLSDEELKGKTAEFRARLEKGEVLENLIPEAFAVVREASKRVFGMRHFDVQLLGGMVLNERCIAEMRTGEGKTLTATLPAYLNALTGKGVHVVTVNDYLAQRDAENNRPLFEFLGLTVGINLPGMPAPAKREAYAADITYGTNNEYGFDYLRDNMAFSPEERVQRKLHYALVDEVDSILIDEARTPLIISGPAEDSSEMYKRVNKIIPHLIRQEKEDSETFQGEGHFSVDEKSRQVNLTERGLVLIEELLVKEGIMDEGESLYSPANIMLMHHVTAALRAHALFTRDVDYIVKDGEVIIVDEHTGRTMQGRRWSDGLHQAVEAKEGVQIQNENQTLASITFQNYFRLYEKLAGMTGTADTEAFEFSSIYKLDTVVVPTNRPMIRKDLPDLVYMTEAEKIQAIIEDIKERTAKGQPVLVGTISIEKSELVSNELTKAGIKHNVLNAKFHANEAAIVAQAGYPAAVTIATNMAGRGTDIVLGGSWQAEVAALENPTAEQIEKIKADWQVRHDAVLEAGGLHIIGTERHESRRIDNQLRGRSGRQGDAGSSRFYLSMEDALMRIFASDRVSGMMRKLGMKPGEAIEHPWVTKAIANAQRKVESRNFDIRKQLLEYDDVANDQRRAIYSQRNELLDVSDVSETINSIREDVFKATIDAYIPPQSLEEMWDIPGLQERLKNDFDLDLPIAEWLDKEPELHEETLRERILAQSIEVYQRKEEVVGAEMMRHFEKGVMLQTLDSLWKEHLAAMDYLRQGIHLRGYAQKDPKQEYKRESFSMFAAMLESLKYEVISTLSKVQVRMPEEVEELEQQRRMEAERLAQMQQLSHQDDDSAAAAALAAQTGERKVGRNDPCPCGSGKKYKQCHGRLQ
row,SMILES,Percent Effect [%]
1,COc1ccc(CCN2CCCC(CN(C)Cc3ccc(C)o3)C2)cc1 (stereo not drawn),-1.16
2,CC(C)(C(=O)NCC(N)=O)c1ccccc1F,-2.75
3,COc1cc(C)c(C(C)NC(=O)Nc2nnc(C)s2)cc1OC (stereo not drawn),-4.05
4,Cc1ccc(CN2CC[C@H]3[C@@H]2CCC(=O)N3CCN2CCCC2)s1,-1.28
5,CS(=O)(=O)NC[C@@H]1OC[C@H]2CN(C(=O)c3ccc[nH]3)CC[C@H]21,-1.96
6,CC(C)OCCCNC(=O)CN1CCC(N2CCN(C)C2=O)CC1,-4.79
7,O=C(Cn1nc(-c2ccc(F)cc2)oc1=O)Nc1ccccc1,0.224
8,CNS(=O)(=O)c1cccc(C(C)NCc2nccn2C(C)C)c1 (stereo not drawn),-0.324
9,Cc1cc(C)n(CC2CCCN2C(=O)c2cccc3[nH]ncc23)n1 (stereo not drawn),-2.49
10,CC1CCCN(Cc2c(C3CCOCC3)[nH]c3ncccc23)C1 (stereo not drawn),-2.15
11,CCCc1nc(CN2CCOC(CNc3cccnn3)C2)cs1 (stereo not drawn),-3.31
12,CN(C)C(=O)C1CN(Cc2c[nH]cn2)CCN(C2CCOCC2)C1 (stereo not drawn),-7.04
13,CC(Oc1ccccc1C(F)(F)F)C(=O)NCC(N)=O (stereo not drawn),-4.95
14,CCn1cc(CN(C)S(=O)(=O)c2ccc(Cl)cc2)cn1,-0.763
15,Cc1cnn(CC2CCCCN2C(=O)CN(C)C2CC2)c1 (stereo not drawn),0.161
16,Cc1ccc(NC2CCN(C(=O)Cc3cccc(F)c3)CC2)nn1,-1.31
17,O=C(NCCCN1CCOCC1)c1cc(-c2ccco2)[nH]n1,-3.38
18,CCc1ccc(S(=O)(=O)Nc2cc(C(=O)O)c(F)cc2F)s1,-10.3
19,O=C(Nc1ccc(F)cc1)N1C[C@H]2CC[C@@H]1CN(Cc1cccnc1)C2,-3.11
20,CCC(C)NC(=O)Nc1ccc(CN2CCOC2=O)cc1 (stereo not drawn),-5.29

row,SMILES,Percent Effect [%]
1,Cc1cnc2c(S(=O)(=O)NCC3CCS(=O)(=O)C3)cccc2c1 (stereo not drawn),-3.39
2,Cn1ncc2c(=O)[nH]c(CN3CCCC3CC3CCCCC3)nc21 (stereo not drawn),-1.58
3,COc1cc(CNC(=O)c2c(C)noc2C(C)C)ccn1,-2.87
4,Cc1nc(C)n(CC2CN(CCc3ccncc3)CCO2)n1 (stereo not drawn),-1.44
5,Nc1cc2c(nn1)CCN(C(=O)c1cccc3c1OCCO3)C2,0.377
6,COc1cccc(CN2CCCCCC2c2cccs2)c1O (stereo not drawn),-0.394
7,CC(C)c1cc(NC(=O)CN2CCc3ccccc3C2)on1,-4.45
8,Cc1cc(C[C@@H]2COC[C@H]2NCc2ccc(Br)s2)on1,-7.36
9,Cn1nc(C2CN(C(=O)c3cscn3)C2)c2nccnc21,-0.655
10,Cc1cc(C)n(CC(=O)N2CCC(NS(=O)(=O)c3ccccc3)CC2)n1,-0.375
11,Cc1ccccc1C(=O)CN1C(=O)c2ccccc2CS1(=O)=O,-2.33
12,CCCS(=O)(=O)N1CCC(NC(=O)c2ccc(Cl)s2)CC1,-0.0871
13,COCC(c1cccc(C(F)(F)F)c1)N(C)C(=O)c1cc(C)n[nH]1 (stereo not drawn),0.248
14,Cc1nn(C)c(C)c1CCC(=O)N1CCCC1Cn1cccn1 (stereo not drawn),-4.71
15,CN(Cc1ccc(F)cc1)C(=O)NCc1nnc2n1CCCCC2,-8.45
16,Cc1cc(CN2CCN(C(=O)NCc3nc(C)cs3)CC2)on1,-3.26
17,COCCOc1ccc(NC(=O)C2CC(=O)N(C)C2)cn1 (stereo not drawn),0.0993
18,Cc1cnn(CC2CCCN2C(=O)CCc2nc3ccccc3[nH]2)c1 (stereo not drawn),-4.12
19,CCN(CC)C(=O)c1ccc(-c2ccsc2)nc1C,-1.54

# Molecular target: T1, Ubiquitin-activating enzyme e1, putative (Leishmania donovani (strain BPK282A1)) (UniProt E9BSI1)
# T1 sequence (whole entry): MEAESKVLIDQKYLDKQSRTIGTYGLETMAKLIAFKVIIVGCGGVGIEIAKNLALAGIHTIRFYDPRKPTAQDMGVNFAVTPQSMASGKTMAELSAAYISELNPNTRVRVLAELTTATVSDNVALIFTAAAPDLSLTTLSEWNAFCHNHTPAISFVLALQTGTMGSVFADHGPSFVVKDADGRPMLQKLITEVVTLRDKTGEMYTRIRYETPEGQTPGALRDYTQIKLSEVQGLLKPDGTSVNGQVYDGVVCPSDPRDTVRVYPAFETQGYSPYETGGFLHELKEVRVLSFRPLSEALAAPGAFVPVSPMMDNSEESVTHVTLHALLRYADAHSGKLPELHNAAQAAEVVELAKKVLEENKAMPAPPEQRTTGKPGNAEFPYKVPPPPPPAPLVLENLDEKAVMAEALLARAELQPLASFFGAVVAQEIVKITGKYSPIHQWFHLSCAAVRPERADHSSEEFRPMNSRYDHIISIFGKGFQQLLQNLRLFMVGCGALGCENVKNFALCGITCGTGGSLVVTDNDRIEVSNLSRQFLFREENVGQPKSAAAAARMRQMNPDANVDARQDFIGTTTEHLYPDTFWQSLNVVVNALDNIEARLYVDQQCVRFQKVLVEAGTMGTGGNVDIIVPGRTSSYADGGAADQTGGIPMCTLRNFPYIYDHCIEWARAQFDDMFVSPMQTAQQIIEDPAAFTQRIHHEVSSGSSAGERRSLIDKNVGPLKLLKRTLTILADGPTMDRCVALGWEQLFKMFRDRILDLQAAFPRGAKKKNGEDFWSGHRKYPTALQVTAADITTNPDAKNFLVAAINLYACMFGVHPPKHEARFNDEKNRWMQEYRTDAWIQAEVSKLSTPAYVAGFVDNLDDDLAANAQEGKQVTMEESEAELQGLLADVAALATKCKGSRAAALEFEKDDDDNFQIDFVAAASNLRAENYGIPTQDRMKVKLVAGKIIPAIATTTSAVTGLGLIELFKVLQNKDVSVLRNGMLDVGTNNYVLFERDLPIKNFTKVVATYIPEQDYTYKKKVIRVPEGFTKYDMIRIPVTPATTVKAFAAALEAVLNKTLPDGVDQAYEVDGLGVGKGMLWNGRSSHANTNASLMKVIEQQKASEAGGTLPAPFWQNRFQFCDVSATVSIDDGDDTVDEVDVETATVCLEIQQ
# Assay: Leishmania donovani Ubiquitin Activating Enzyme (LdE1)
# Assay type: functional
# Set-up: scale not given: direction of the effect not stated beside the values
# Settings: 30 µM
row,SMILES,Percent Effect [%]
1,COc1ccc(CCN2CCCC(CN(C)Cc3ccc(C)o3)C2)cc1 (stereo not drawn),0
2,CC(C)(C(=O)NCC(N)=O)c1ccccc1F,-1.39
3,COc1cc(C)c(C(C)NC(=O)Nc2nnc(C)s2)cc1OC (stereo not drawn),5.41
4,Cc1ccc(CN2CC[C@H]3[C@@H]2CCC(=O)N3CCN2CCCC2)s1,10.7
5,CS(=O)(=O)NC[C@@H]1OC[C@H]2CN(C(=O)c3ccc[nH]3)CC[C@H]21,-187
6,CC(C)OCCCNC(=O)CN1CCC(N2CCN(C)C2=O)CC1,-12.7
7,O=C(Cn1nc(-c2ccc(F)cc2)oc1=O)Nc1ccccc1,21.1
8,CNS(=O)(=O)c1cccc(C(C)NCc2nccn2C(C)C)c1 (stereo not drawn),13.5
9,Cc1cc(C)n(CC2CCCN2C(=O)c2cccc3[nH]ncc23)n1 (stereo not drawn),-10.8
10,CC1CCCN(Cc2c(C3CCOCC3)[nH]c3ncccc23)C1 (stereo not drawn),25.7
11,CCCc1nc(CN2CCOC(CNc3cccnn3)C2)cs1 (stereo not drawn),2.7
12,CN(C)C(=O)C1CN(Cc2c[nH]cn2)CCN(C2CCOCC2)C1 (stereo not drawn),12.2
13,CC(Oc1ccccc1C(F)(F)F)C(=O)NCC(N)=O (stereo not drawn),5.41
14,CCn1cc(CN(C)S(=O)(=O)c2ccc(Cl)cc2)cn1,14.7
15,Cc1cnn(CC2CCCCN2C(=O)CN(C)C2CC2)c1 (stereo not drawn),26.6
16,Cc1ccc(NC2CCN(C(=O)Cc3cccc(F)c3)CC2)nn1,21.6
17,O=C(NCCCN1CCOCC1)c1cc(-c2ccco2)[nH]n1,8.22
18,CCc1ccc(S(=O)(=O)Nc2cc(C(=O)O)c(F)cc2F)s1,2.63
19,O=C(Nc1ccc(F)cc1)N1C[C@H]2CC[C@@H]1CN(Cc1cccnc1)C2,11
20,CCC(C)NC(=O)Nc1ccc(CN2CCOC2=O)cc1 (stereo not drawn),-6.94

row,SMILES,Percent Effect [%]
1,Cc1cnc2c(S(=O)(=O)NCC3CCS(=O)(=O)C3)cccc2c1 (stereo not drawn),21.1
2,Cn1ncc2c(=O)[nH]c(CN3CCCC3CC3CCCCC3)nc21 (stereo not drawn),21.1
3,COc1cc(CNC(=O)c2c(C)noc2C(C)C)ccn1,26
4,Cc1nc(C)n(CC2CN(CCc3ccncc3)CCO2)n1 (stereo not drawn),5.48
5,Nc1cc2c(nn1)CCN(C(=O)c1cccc3c1OCCO3)C2,2.6
6,COc1cccc(CN2CCCCCC2c2cccs2)c1O (stereo not drawn),0
7,CC(C)c1cc(NC(=O)CN2CCc3ccccc3C2)on1,28.6
8,Cc1cc(C[C@@H]2COC[C@H]2NCc2ccc(Br)s2)on1,1.35
9,Cn1nc(C2CN(C(=O)c3cscn3)C2)c2nccnc21,17.6
10,Cc1cc(C)n(CC(=O)N2CCC(NS(=O)(=O)c3ccccc3)CC2)n1,13.2
11,Cc1ccccc1C(=O)CN1C(=O)c2ccccc2CS1(=O)=O,-10.8
12,CCCS(=O)(=O)N1CCC(NC(=O)c2ccc(Cl)s2)CC1,2.67
13,COCC(c1cccc(C(F)(F)F)c1)N(C)C(=O)c1cc(C)n[nH]1 (stereo not drawn),18.4
14,Cc1nn(C)c(C)c1CCC(=O)N1CCCC1Cn1cccn1 (stereo not drawn),-2.7
15,CN(Cc1ccc(F)cc1)C(=O)NCc1nnc2n1CCCCC2,12.7
16,Cc1cc(CN2CCN(C(=O)NCc3nc(C)cs3)CC2)on1,23.7
17,COCCOc1ccc(NC(=O)C2CC(=O)N(C)C2)cn1 (stereo not drawn),12.7
18,Cc1cnn(CC2CCCN2C(=O)CCc2nc3ccccc3[nH]2)c1 (stereo not drawn),7.59
19,CCN(CC)C(=O)c1ccc(-c2ccsc2)nc1C,6.94
